Experimental data reported in PubChem BioAssay (Tox21).
Results filed as inconclusive are left out. A number with no mark means an inactive call. Active and inactive are the calls of the source. Calls follow the shape of the dose curve; as a rule, active = well fitted cell-killing curve with a large enough effect in the repeat runs; inconclusive = weak or mixed curves, or effect the other way; inactive = no such curve, though single readings can be large or run the other way. Non-standard residues stand in square brackets, D forms with d. Residues, ends and D or L forms follow the SMILES beside them. pGlu = O=C1CC[C@@H](C(=O)O)N1; Thz = O=C(O)[C@@H]1CSCN1

Test: qHTS assay to identify small molecule antagonists of the glucocorticoid receptor (GR) signaling pathway - cell viability counter screen (AID 720693); also: nearly all actives have a fitted effect of over 55% in size
Details: GR-bla HeLa viability, CellTiter-Glo luminescence, 18 h, with 5 nM dexamethasone present; series mostly up to 58.5 µM; viability change, negative = cytotoxic: at the top concentration
% is scaled to controls: 0 for no effect and ±100 for the full control effect; potency is read from the fitted curve at half-maximal effect.

SMILES | Potency | viability change, negative = cytotoxic
CCN(CC)c1ccc(C(=C2C=CC(=[N+](CC)CC)C=C2)c2ccccc2)cc1 | 1.51 µM (active) | 
C=CC1=C(C)C2=CC3=NC(=C(CC(=O)[O-])C4=NC(=C(C)C4=C([O-])[O-])C=c4[n-]c(c(C)c4CC)=CC1=N2)C(CCC(=O)[O-])C3C.[Cu+2].[Na+].[Na+].[Na+] (stereo unspecified) |  | 4.95%
COc1ccc(CCNC[C@H](O)c2ccc(O)cc2)cc1OC |  | 11%
Cc1cc(C(=O)NNCc2ccccc2)no1 |  | 3.2% [at 27 µM]
NC[C@@H]1O[C@H](O[C@H]2[C@@H](O)[C@H](O[C@@H]3[C@@H](O)[C@H](N)C[C@H](N)[C@H]3O[C@H]3O[C@H](CN)[C@@H](O)[C@H](O)[C@H]3N)O[C@@H]2CO)[C@H](N)[C@@H](O)[C@@H]1O |  | -5.53%

Test: qHTS assay for identifying genotoxic compounds that show differential cytotoxicity against isogenic chicken DT40 cell lines with known DNA damage response pathways - wild type cell line (AID 743012); also: nearly all actives have a fitted effect of over 60% in size
Details: DT40 wild type chicken cells viability, CellTiter-Glo, 40 h; series mostly up to 68.4 µM; activity change, negative = cytotoxicity: at the top concentration
How it was run: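 Luminescent ATP viability signal (CellTiter-Glo, 30 min RT) recorded after wild type DT40 cells were incubated with compounds for 40 h at 37 C/5% CO2.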

SMILES | activity change, negative = cytotoxicity [%] | Potency
CCCCCCCCCCCC(=O)OC[C@@H](O)C1OC[C@H](O)[C@H]1O (stereo partly specified) | -9.57 | 
CN(C)c1ccc(C(=C2C=CC(=[N+](C)C)C=C2)c2c(O)c(S(=O)(=O)[O-])cc3cc(S(=O)(=O)O)ccc23)cc1 |  | 11.9 µM (active)
CNc1cc(OC)c(C(=O)N[C@H]2CCN(Cc3ccccc3)[C@H]2C)cc1Cl |  | 5.96 µM (active)
O=C(O)c1cccc(/C=C2/C[C@@H]3[C@@H](/C=C/[C@@H](O)C4CCCCC4)[C@H](O)C[C@@H]3O2)c1 | 14.3 | 
NCCCNCCCCNC(=O)C(O)NC(=O)CCCCCCN=C(N)N (stereo unspecified) |  | 1.06 µM (active)
C=C[C@]1(C)C[C@@H](OC(=O)CSCCN(CC)CC)[C@]2(C)[C@H](C)CC[C@]3(CCC(=O)[C@H]32)[C@@H](C)[C@@H]1O |  | 5.31 µM (active)
CC(O)[C@@H]1NC(=O)[C@H](Cc2ccccc2)NC(=O)[C@H](C(C)O)NC(=O)[C@H](CCCCN)NC(=O)[C@H](Cc2c[nH]c3ccccc23)NC(=O)[C@H](Cc2ccccc2)NC(=O)[C@H](Cc2ccccc2)NC(=O)[C@H](CC(N)=O)NC(=O)[C@H](CCCCN)NC(=O)[C@@H](NC(=O)CNC(=O)[C@H](C)N)CSSC[C@@H](C(=O)O)NC(=O)[C@H](CO)NC1=O (stereo partly specified) | -0.565 | 
O=C(CO)[C@@H](O)[C@H](O)[C@@H](O)C(=O)O | -1.78 | 
O=C(O)[C@H]1/C(=C/CO)O[C@@H]2CC(=O)N21 | 7.8 | 
CN(C)CCCN1c2ccccc2C(C)(C)c2ccccc21 |  | 18.8 µM (active)
NCCC(=O)[N-][C@@H](Cc1cnc[nH]1)C(=O)O.[Zn] | 3.78 | 
Cc1cc2nc3c(=O)[nH]c(=O)nc-3n(C[C@H](O)[C@H](O)[C@H](O)COP(=O)(O)OP(=O)(O)OC[C@H]3O[C@@H](n4cnc5c(N)ncnc54)[C@H](O)[C@@H]3O)c2cc1C | 15.4 | 
C[N@+]12CCCC[C@@H]1CCC(=C(c1cccs1)c1cccs1)C2 |  | 5.96 µM (active)
CCCCC/C=C\C/C=C\C/C=C\CCCCC(=O)O | 2.62 | 
COc1ccc(/C=C/C(=O)OCCC(C)C)cc1 | -9.88 | 
CC(=O)[C@@]1(O)CC[C@H]2[C@@H]3C=C(Cl)C4=CC(=O)[C@@H]5C[C@@H]5[C@]4(C)[C@H]3CC[C@@]21C | -17.9 | 
O=C1CC[C@@H](C(=O)N2CSC[C@H]2C(=O)O)N1 ([pGlu]-[Thz]-OH) | 0.609 | 
CCCc1ccc(C(=O)O)cc1 | 10 | 
CCOc1cc(-c2nccc3cc(OC)c(OC)cc23)cc(OCC)c1OCC |  | 4.22 µM (active)
CCCCCCCCCCCCCCCC(=O)O[C@@H]1[C@@H](O)[C@@H](O)[C@@H]([C@H](NC(=O)[C@@H]2C[C@@H](CCC)CN2C)[C@H](C)Cl)O[C@@H]1SC | -14.9 | 
OCCN1CCN(CC/C=C2/c3ccccc3Sc3ccc(Cl)cc32)CC1 |  | 9.02 µM (active)
CCC(Cc1c(I)cc(I)c(O)c1I)C(=O)O (stereo unspecified) | -2.46 | 
C=C[C@]1(C)C[C@@H](OC(=O)CSC(C)(C)CNC(=O)[C@H](N)C(C)C)[C@]2(C)[C@H](C)CC[C@]3(CCC(=O)[C@H]32)[C@@H](C)[C@@H]1O |  | 0.188 µM (active)
C[C@H]1C[C@H]2[C@@H]3CCC4=CC(=O)C=C[C@]4(C)[C@@]3(F)[C@@H](O)C[C@]2(C)[C@@]1(O)C(=O)CCl |  | 18.8 µM (active)
CN=C1C=CC(=C(c2ccc(N(C)C)cc2)c2ccc(N(C)C)cc2)C=C1 |  | 0.531 µM (active)
CC(=O)O[C@H]1C(=O)[C@@]2(C)[C@H]([C@H](OC(=O)c3ccccc3)[C@]3(O)C[C@H](OC(=O)[C@H](O)[C@@H](NC(=O)c4ccccc4)c4ccccc4)C(C)=C1C3(C)C)[C@]1(OC(C)=O)CO[C@@H]1C[C@@H]2O |  | 0.0106 µM (active)
